Compounds without any hit were thinned out: in the full panel of roughly 79,000, 15% have a hit. Active and inactive are the calls of the source. Cut-off read from the data, not from the text of the source: active = growth inhibition above about 70%; inactive = the rest.
Key:
[1] = NCI Yeast Anticancer Drug Screen. Data for the mlh1 strain (AID 171);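 note: 0% = growth of vehicle-treated control cultures of the same strain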; details: S. cerevisiae mlh1 strain growth inhibition, stronger effect = higher value
Procedure, shortened: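 Compounds are applied to a genetically altered yeast strain, and its growth is compared with that of vehicle-treated cultures to give percent inhibition.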

[2] = NCI Yeast Anticancer Drug Screen. Data for the sgs1 strain (AID 173);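 note: 0% = growth of vehicle-only control cultures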; details: S. cerevisiae sgs1 mutant, stronger effect = higher value
Procedure, shortened: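 Compounds applied to genetically altered yeast; growth compared with vehicle-treated cultures to give % inhibition.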

[3] = NCI Yeast Anticancer Drug Screen. Data for the mlh1 rad18 strain (AID 175); details: S. cerevisiae mlh1 rad18 strain growth inhibition, stronger effect = higher value
Procedure, shortened: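 Cells of a genetically altered yeast strain, deficient in DNA damage repair, were treated with compound. Their growth was then compared with that of vehicle-treated cultures to give inhibition.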

[4] = NCI Yeast Anticancer Drug Screen. Data for the rad18 strain (AID 177); details: S. cerevisiae rad18 mutant growth inhibition, stronger effect = higher value
Procedure, shortened: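 Compounds are applied to a repair-deficient yeast strain, and growth is compared with that of vehicle-treated cultures to give percent inhibition.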

[5] = NCI Yeast Anticancer Drug Screen. Data for the rad52 strain (AID 147);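 note: 0% = growth of vehicle-treated control cultures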; details: S. cerevisiae rad52 mutant growth inhibition, stronger effect = higher value
Procedure, shortened: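 DNA repair-defective yeast; compound exposure; growth scored against vehicle controls.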

[6] = NCI Yeast Anticancer Drug Screen. Data for the wt1 strain (AID 149);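 note: 0% = growth of vehicle-treated wt1 cultures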; details: S. cerevisiae wt1 strain (SPY 50644) growth inhibition, stronger effect = higher value
Procedure, shortened: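 Compounds are added to wt1 yeast cultures. Growth is then measured. Inhibition is expressed relative to vehicle-treated controls.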

[7] = NCI Yeast Anticancer Drug Screen. Data for the rad50EPP+ strain (AID 151);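 note: 0% = growth of vehicle-treated control cultures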; details: S. cerevisiae rad50 mutant strain, stronger effect = higher value
Procedure, shortened: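 rad50EPP+ yeast treated with test compounds. Readout: growth vs vehicle control.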

[8] = NCI Yeast Anticancer Drug Screen. Data for the mgt1 strain (AID 153); details: S. cerevisiae mgt1 mutant growth inhibition, stronger effect = higher value
Procedure, shortened: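 Growth inhibition relative to vehicle controls was scored for the mgt1 yeast strain after compound exposure.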

[9] = NCI Yeast Anticancer Drug Screen. Data for the rad50 strain (AID 155);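 note: 0% = growth of vehicle-only cultures of the same strain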; details: S. cerevisiae rad50 strain growth inhibition, stronger effect = higher value
Procedure, shortened: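 Inhibition values express reduced yeast growth in compound-treated cultures relative to vehicle-treated controls.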

[10] = NCI Yeast Anticancer Drug Screen. Data for the mec2-1 strain (AID 157); details: S. cerevisiae mec2-1 strain, stronger effect = higher value
Procedure, shortened: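 Growth inhibition is read against vehicle-treated controls after compound exposure of the mec2-1 yeast strain, which is defective in DNA damage repair or cell cycle control.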

[11] = NCI Yeast Anticancer Drug Screen. Data for the sgs1 mgt1 strain (AID 161);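 note: 0% = growth of cultures given vehicle only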; details: S. cerevisiae sgs1 mgt1 strain, stronger effect = higher value
Procedure, shortened: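 Percent growth inhibition was derived by comparing compound-exposed mutant yeast with vehicle-exposed cultures. The strain carries alterations in DNA damage repair.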

[12] = NCI Yeast Anticancer Drug Screen. Data for the CLN2oe strain (AID 163);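 note: 0% = growth of vehicle-only control cultures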; details: S. cerevisiae CLN2oe strain, stronger effect = higher value
Procedure, shortened: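 Compound-treated yeast; growth vs vehicle ctrl = % inhibition. Genetically altered strain (cell-cycle control).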

[13] = NCI Yeast Anticancer Drug Screen. Data for the cln2 rad14 strain (AID 165);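 note: 0% = growth equal to vehicle treated cultures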; details: S. cerevisiae cln2 rad14 strain, stronger effect = higher value
Procedure, shortened: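 Growth inhibition, relative to vehicle-treated controls, is the read-out. The test organism is a yeast strain with defined genetic alterations, cln2 rad14.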

[14] = NCI Yeast Anticancer Drug Screen. Data for the bub3 strain (AID 167); details: S. cerevisiae bub3 mutant strain, stronger effect = higher value
Procedure, shortened: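 Steps: expose the mutant yeast strain to compound; grow alongside vehicle-treated cultures; measure growth; express inhibition against the vehicle cultures.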

[15] = NCI Yeast Anticancer Drug Screen. Data for the wt2 strain (AID 169);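 note: 0% = growth of vehicle-treated yeast cultures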; details: S. cerevisiae wt2 strain growth inhibition, stronger effect = higher value
Procedure, shortened: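 Compound exposure of yeast; growth compared with vehicle controls; inhibition reported.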

[16] = at 5.0 µM (retest, dose inferred, filed as 0.5)
[17] = at 50.0 µM (retest, dose inferred, filed as 5.0)

Measured: growth inhibition

O=C(NCCCCN(CCCNC(=O)C(F)(F)F)Cc1ccccc1)C(F)(F)F
inactive: [1]; at 33.0 µM 26% | [1]; at 100.0 µM 7% | [2]; at 1.2 µM 40% | [2]; at 3.7 µM 41% | [2]; at 11.0 µM 44% | [2]; at 33.0 µM 15% | [2]; at 100.0 µM 36% | [3]; [16] 19% | [3]; [17] 24% | [3]; at 50.0 µM -63% | [4]; at 1.2 µM 13% | [4]; at 3.7 µM 12% | [4]; at 11.0 µM 21% | [4]; at 33.0 µM 14% | [4]; at 100.0 µM -7%

C=CCNC1=C2C[C@@H](C)C[C@H](OC)[C@H](O)[C@@H](C)/C=C(\C)[C@H](OC(N)=O)[C@@H](OC)/C=C\C=C(/C)C(=O)NC(=CC1=O)C2=O
inactive: [5]; at 1.2 µM -16% | [5]; at 3.7 µM -21% | [5]; at 11.0 µM 46% | [6]; at 1.2 µM -26% | [6]; at 3.7 µM -53% | [6]; at 11.0 µM 41% | [7]; at 1.2 µM -33% | [7]; at 3.7 µM -43% | [7]; at 11.0 µM -46% | [7]; at 33.0 µM -30% | [7]; at 100.0 µM -1% | [8]; at 1.2 µM -72% | [8]; at 3.7 µM -44% | [8]; at 11.0 µM 57% | [9]; at 1.2 µM -33% | [9]; at 3.7 µM -12% | [9]; [16] -32% | [9]; at 11.0 µM 64% | [10]; at 1.2 µM -73% | [10]; at 3.7 µM -59% | [10]; [16] 5% | [11]; [16] -7% | [12]; at 1.2 µM -60% | [12]; at 3.7 µM -43% | [12]; at 100.0 µM 27% | [13]; [16] -4% | [14]; at 1.2 µM -49% | [14]; at 3.7 µM -12% | [14]; [16] 35% | [15]; at 1.2 µM -51% | [15]; at 3.7 µM -65% | [15]; at 11.0 µM 33% | [1]; at 1.2 µM -36% | [1]; at 3.7 µM -56% | [1]; at 11.0 µM 50% | [2]; at 1.2 µM -34% | [2]; at 3.7 µM -10% | [2]; at 11.0 µM 56% | [3]; [16] -7% | [4]; at 1.2 µM -22% | [4]; at 3.7 µM -23% | [4]; at 11.0 µM 68%
active: [5]; at 33.0 µM 97% | [5]; at 100.0 µM 97% | [6]; at 33.0 µM 95% | [6]; at 100.0 µM 96% | [8]; at 33.0 µM 95% | [8]; at 100.0 µM 95% | [9]; at 33.0 µM 95% | [9]; [17] 96% | [9]; at 50.0 µM 90.8% | [9]; at 100.0 µM 95% | [10]; at 11.0 µM 77% | [10]; at 33.0 µM 96% | [10]; [17] 98% | [10]; at 50.0 µM 92.5% | [10]; at 100.0 µM 95% | [11]; [17] 96% | [11]; at 50.0 µM 92% | [12]; at 11.0 µM 80% | [12]; at 33.0 µM 96% | [13]; [17] 97% | [13]; at 50.0 µM 90.3% | [14]; at 11.0 µM 74% | [14]; at 33.0 µM 95% | [14]; [17] 98% | [14]; at 50.0 µM 90.4% | [14]; at 100.0 µM 94% | [15]; at 33.0 µM 93% | [15]; at 100.0 µM 96% | [1]; at 33.0 µM 94% | [1]; at 100.0 µM 95% | [2]; at 33.0 µM 94% | [2]; at 100.0 µM 96% | [3]; [17] 97% | [3]; at 50.0 µM 89.1% | [4]; at 33.0 µM 95% | [4]; at 100.0 µM 95%

From PubChem BioAssay (NCI)
